# Assay outcomes deposited in PubChem BioAssay by National Center for Advancing Translational Sciences (NCATS).
# Most compounds without a hit are left out; they make up all but 9.9% or so of the library.
# SW480 rerep: A quantitative high throughput screen for small molecules that induce DNA re-replication in SW480 colon adenocarcinoma cells; SW480 DNA re-replication, Hoechst DNA content imaging, 48 h; Potency, µM (titrated, usually from 46.1 µM), for inactives: at the highest dose re-replication activation, actives largely listed as activators; hit rate 1.8% among 340,000; note: potency is the fitted concentration of half-maximal effect; % of control where 0% means no effect; nearly all actives have a fitted effect of over 55% in size
#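 SW480 cells exposed to compounds for 48 hr at 37 C, 5% CO2, then Hoechst-stained 40 min. Nuclear DNA content imaged by fluorescence scanning (405 nm excitation, 500-530 nm emission); re-replication scored as increased high-intensity nuclei.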
# IL-1B inflam inh: qHTS for Inhibitors of Inflammasome Signaling: IL-1-beta AlphaLISA Primary Screen; hit rate 4.7% among 360,000; activity change, % at 57.5 µM; THP-1 LPS/ATP IL-1B secretion, AlphaLISA, 16 h; active compounds read low; in the data active = activity change below about -50%; inconclusive = mostly about -30% to -49%; note: % is set by controls: 0 for no effect and ±100 for the full control effect
#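 THP-1 cells pretreated 1 hr with compounds (up to 57.5 uM final), then stimulated with LPS (250 ng/mL final) plus ATP (1.25 mM final); secreted IL-1B measured by AlphaLISA after 16 hr, decreased signal indicating inhibition.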
# KB-3-1 tox: qHTS assay for MDR1-selective chemotherapeutics: Primary screen using the parental adenocarcinoma cell KB-3-1. KB-3-1 viability, CellTiter-Glo ATP luminescence, 72 h. Potency, µM (doses to about 46.1 µM), most hits filed as cytotoxic. hit rate 1.4% among 400,000. AID 1347075, 2019; note: potency is the fitted concentration of half-maximal effect; % is set by controls: 0 for no effect and ±100 for the full control effect; nearly all actives have a fitted effect of over 60% in size
#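 Multi-concentration cytotoxicity screen in KB-3-1 cells grown in DMEM lacking phenol red with 10% FBS. After 72 h at 37 °C with compound, ATP-dependent luminescence was recorded.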
# MCF10A rereplic: A quantitative high throughput screen for small molecules that induce DNA re-replication in MCF 10a normal breast cells; MCF 10A DNA re-replication, Hoechst nuclear intensity, 48 h; Potency, µM (titrated, usually from 46.1 µM), for the others: at the top dose activity, positive = re-replication, usual class: activators; hit rate 2.9% among 350,000; AID 624296, 2012; note: potency is the fitted concentration of half-maximal effect; % of control where 0% means no effect; nearly all actives have a fitted effect of over 50% in size
# KB-V1 MDR tox: qHTS assay for MDR1-selective chemotherapeutics: Primary screen using the drug-selected MDR subline cells KB-V1; KB-V1 MDR cells viability, CellTiter-Glo, 72 h; Potency, µM (highest dose often 46.1 µM), most hits filed as cytotoxic; AID 1347076, 2019; hit rate 3.4% among 400,000; note: potency is the fitted concentration of half-maximal effect; % is set by controls: 0 for no effect and ±100 for the full control effect; nearly all actives have a fitted effect of over 60% in size
#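 Compound-treated KB-V1 multidrug-resistant cells, 72 h, 37 degrees C; viability by CellTiter-Glo. Fitted qHTS curves give the values.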
# * hit, by the source's call; i = inactive; ? = inconclusive; nt = no result shown; [ ] = remark or other dose. Unless noted, calls come from the whole dose curve; as a rule, active = well fitted curve in the direction sought with a large enough effect; inconclusive = small, poorly fitted or top-dose-only effect, or another doubt; inactive = no such curve, though single readings can be large; an effect the other way counts as inactive or inconclusive.
SMILES,SW480 rerep,IL-1B inflam inh,KB-3-1 tox,MCF10A rereplic,KB-V1 MDR tox
CCOC(=O)c1c(C)n(C)c2ccc(OC(C)=O)cc12,-3%,-15,i,6%,i
COc1ccc(-n2nnnc2SCC(=O)NCCc2ccc(OC)c(OC)c2)cc1,13%,6,i,-7%,8.2µM*
O=C(c1ccco1)N1CCN(C2CC(=O)N(c3ccc(F)c(Cl)c3)C2=O)CC1 (stereo not drawn),-3%,-5,i,-1%,i
N#CC1(NC(=O)CN2C(=O)NC3(CCCCCC3)C2=O)CCCCC1,-20%,14,i,0%,i
O/N=C/c1ccc(OCc2ccccc2F)c(Cl)c1,7%,?,?,?,16µM*
COc1ccccc1-c1sc2ccccc2c1-c1ccc(O)cc1,16µM*,7,i,?,i
Oc1ccc(Nc2nc(-c3ccccc3O)nc3ccccc23)cc1,?,-65*,i,?,i
O=C(NCC1CCCO1)c1ccc(C(=O)NCC2CCCO2)cc1 (stereo not drawn),-13%,15,i,-3%,i
O=C(CN(c1cc(Cl)ccc1Cl)S(=O)(=O)c1ccccc1)N1CCOCC1,-1%,6,nt,-3%,nt
COc1ccccc1-c1sc2cc3c(cc2c1-c1ccc(OCCN2CCCCC2)cc1)OCO3,5%,?,?,10µM*,?
COc1ccccc1CNC(=O)c1cc2cc(C)ccc2n1C,nt,nt,i,nt,i
Cn1c(C(=O)OC(C(=O)NCC2CCCO2)c2cccnc2)cc2sccc21 (stereo not drawn),1.3µM*,-18,i,?,i
CCCCn1[nH]c(-c2ccccc2)cc1=O,3%,0,i,?,i
Nc1cccc2c1CN(C1CCC(=O)NC1=O)C2=O (stereo not drawn),-1%,nt,nt,4%,nt
CN(C)S(=O)(=O)c1cccc(NC(=S)NC23CC4CC(CC(C4)C2)C3)c1,?,-5,i,?,i
S=C(Cc1cccnc1)N1CCOCC1,-1%,10,i,-56%,i
C=CC(=O)Nc1ccc(N(C)c2ccnc(Nc3ccc(N4CCN(C)CC4)cc3)n2)cc1,?,-77*,i,?,?
COc1ccccc1NC(=O)c1ccc(COc2ccccc2OC)o1,8%,-2,i,-7%,i
CC1(C(=O)Nc2ccccc2)Cc2c(-c3ccc4c(c3)OCO4)ccnc2O1 (stereo not drawn),nt,-26,?,nt,?
COC(=O)N/N=C/c1cc(Cl)c(OCc2ccc(F)cc2)c(OC)c1,?,9,i,11%,i
COc1cccc(/C=N/NC(=O)c2c(-c3ccccc3)noc2C)c1O,?,116,?,?,i
O=C1c2ccccc2-n2c1nc1ccccc1c2=O,1.2µM*,-5,?,8%,?
Cc1ccc(C(=O)Nc2sc3c(c2C(=O)O)CCCCC3)o1,-3%,0,16µM*,?,?
Cc1cccc(Nc2nc(NCCCN3CCOCC3)nc(N)c2[N+](=O)[O-])c1,?,-80*,i,?,i
Cc1cc(C)n2nc(C(=O)OCC(=O)NCc3ccc(F)cc3)nc2n1,1%,23,i,6%,i
SMILES,SW480 rerep,IL-1B inflam inh,KB-3-1 tox,MCF10A rereplic,KB-V1 MDR tox
O=C(NCCCN1CCN(CCCNC(=O)c2ccccc2F)CC1)c1ccccc1F,7.3µM*,-14,i,19%,i
COc1ccc2oc(C(=O)N3CCN(C(c4ccccc4)c4ccccc4)CC3)c(C)c2c1,-65%,-25,i,?,i
CCC(=O)c1ccc(Oc2ccc(C(=O)c3ccc(C)cc3)cc2[N+](=O)[O-])cc1,27%,-80*,i,?,i
Cc1ccc(S(=O)(=O)/N=C(\CCl)N2CCOCC2)cc1,?,-52*,?,?,i
CCOc1ccc2c(c1)C(C)=CC(C)(C)N2S(=O)(=O)c1ccc(NC(C)=O)cc1,?,66,1.6µM*,?,1.3µM*
COCc1c(Br)c(C)nc(OCC(=O)N/N=C/c2ccc(C)o2)c1C#N,8%,-23,i,0.73µM*,?
O=[N+]([O-])c1ccc2oc(C(O)c3cccc(Cl)c3)cc2c1 (stereo not drawn),16%,-93*,i,?,i
CCOC(=O)[C@]12CCCC=C1N(Cc1cccc3ccccc13)C(=O)[C@H](CC(=O)N1CCCCC1)C2,nt,-23,?,nt,9.2µM*
CCOC(=O)C(C)Sc1nc(-c2ccccn2)ncc1OC (stereo not drawn),0%,73,i,20%,?
COc1cc(OC)cc(C(=O)N/N=C/c2ccc(OC)c(COc3ccc(F)cc3)c2)c1,5.8µM*,32,?,5.8µM*,10µM*
CCC(=O)N1CCc2cc(S(=O)(=O)CCC(=O)Nc3cccc(C)n3)ccc21,-2%,-3,i,-7%,?
CN(C(=O)c1cccc(NC(=O)Cc2ccc(NC(=O)C3CCN(C(=O)CCc4ccccc4)CC3)cc2)c1)C1CC1,19%,11,i,2%,i
CCOC(=O)c1c(NC(=O)CC2Nc3cc(C)c(C)cc3NC2=O)sc(C)c1C (stereo not drawn),-1%,11,i,3%,i
CCOc1ccc(-c2nc(Cn3c(=O)cc(-c4ccccc4)c4c(C)nn(C)c43)c(C)o2)cc1OC,nt,nt,i,nt,i
CCC(=O)Nc1ccccc1-c1nc2ccccc2n(CC(=O)c2ccc(C)c(C)c2)c1=O,nt,nt,i,nt,i
Cc1cc(C)c(S(=O)(=O)N2CCN(CCN3C(=O)c4cccc5cccc(c45)C3=O)CC2)cc1[N+](=O)[O-],-11%,nt,nt,-11%,nt
Cc1noc(C)c1COc1ccc(C(=O)N2CCCC(C(F)(F)F)C2)cc1 (stereo not drawn),-3%,22,i,12%,?
Cc1nn(Cc2ccccc2Cl)c2sc(C(=O)Nc3ccccc3N3CCOCC3)cc12,174%,0,?,9.2µM*,?
CCOC(=O)COc1ccc(F)cc1C(=O)c1ccn2nc(-c3ccc(Cl)cc3)cc2n1,nt,nt,i,nt,?
CCN(CC)c1ccc(/C=N\NC(=O)c2cccc3cc[nH]c23)cc1,23µM*,15,23µM*,15µM*,13µM*
O=C(Nc1ccc(Cl)cc1C(=O)Nc1ccccn1)c1ccco1,-12%,-52*,i,-3%,?
CCN(CC)CCOC(=O)c1ccc(NC(=O)CCCN2C(=O)S/C(=C/c3ccc(OC)cc3)C2=S)cc1,22µM*,-69*,i,?,i
COc1ccc(C(C(=O)NC(C)(C)C)N(CCc2ccccc2)C(=O)CCC(=O)Nc2cc(C)on2)cc1 (stereo not drawn),4%,-57*,i,4%,?
CC1CCc2c(c3ccccc3n2C(=O)CCl)C1 (stereo not drawn),6%,-60*,?,18µM*,?
O=C(Cn1cc(COc2ccc(Cl)c(Cl)c2)nn1)NS(=O)(=O)c1ccccc1C(F)(F)F,nt,82,i,nt,i
COc1ccc(OC)c(C2C3=C(COC3=O)Nc3cc4c(cc32)OCO4)c1 (stereo not drawn),0.15µM*,50,0.058µM*,0.26µM*,1.2µM*
